Screens (PubChem)
GPR151 ag – activators of human GPR151 | AID 1508602 | activation, % at 11.2 µM | 650,000 compounds, 1% hits | Q8TDV0 | PathHunter beta-arrestin GPR151 cells, luminescence; in the data active = activation above about 4.9%;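 also: 0% = median of compound wells and 100% = cells with positive control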
FBW7 act – activators of human E3 ligase FBW7 | AlphaScreen FBW7–phospho-cyclin E peptide binding, activator screen | normalized activity (activation), % at 26.1 µM | 650,000 compounds, 0.13% hits; in the data active = normalized activity above about 1.9%;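 also: purified mutant Fbw7 with reduced substrate affinity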
TEAD-YAP block – TEAD-YAP interaction inhibition; 640,000 compounds, 1.4% hits; inhibition, % at 9.12 µM; AID 1259422; HEK-TIYL cells, TEAD-Gal4/YAP UAS-luciferase luminescence; in the data active = inhibition above about 32%;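 also: 0% = median of test compound wells and 100% = reference inhibitor wells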
MITF inh – inhibitors of human MITF; AlphaScreen MITF homodimerization, bead proximity signal; O75030; AID 1259374; 650,000 compounds, 0.91% hits; inhibition, % at 2.6 µM; in the data active = inhibition above about 50%;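 also: 0% = vehicle wells with protein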
Target sequence (O75030 whole entry, looked up): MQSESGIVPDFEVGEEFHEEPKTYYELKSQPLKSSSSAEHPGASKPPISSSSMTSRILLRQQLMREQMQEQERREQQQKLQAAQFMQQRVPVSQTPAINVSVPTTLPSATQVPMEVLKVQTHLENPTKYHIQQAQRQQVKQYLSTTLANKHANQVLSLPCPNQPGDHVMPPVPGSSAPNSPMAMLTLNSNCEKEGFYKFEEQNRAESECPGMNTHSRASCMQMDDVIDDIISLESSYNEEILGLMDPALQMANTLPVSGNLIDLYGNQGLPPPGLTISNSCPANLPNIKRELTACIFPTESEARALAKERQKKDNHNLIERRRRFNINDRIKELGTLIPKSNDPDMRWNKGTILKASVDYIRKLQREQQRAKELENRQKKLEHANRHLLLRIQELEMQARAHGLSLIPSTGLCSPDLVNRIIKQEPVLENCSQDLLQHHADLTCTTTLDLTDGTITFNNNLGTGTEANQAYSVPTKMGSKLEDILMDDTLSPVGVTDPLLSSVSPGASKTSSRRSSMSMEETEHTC
An asterisk follows results filed as active; i = inactive. In the library only some 3.5% were active in any assay of this set; here they are far more common.

SMILES	GPR151 ag	FBW7 act	TEAD-YAP block	MITF inh
COc1ccc(-c2nc3ncnc(NCc4cccc(C(F)(F)F)c4)c3[nH]2)cn1	0.4	-0.2	53.7*	13.1
Cc1nnc(NC(=O)Cn2c3c(c4ccccc42)CCC3)s1	3.0	0.2	-5.9	18.4
Cc1cccc(CNCCC2CCC(=O)N2Cc2cc(F)ccc2C)c1 (centres undefined)	-0.5	1.1	6.0	3.5
CCOc1ccc2cc(C3CC(c4ccccc4)=NN3C(C)=O)c(=O)[nH]c2c1 (centres undefined)	0.3	0.0	6.3	-2.1
O=C(/C=C/c1ccc(S(=O)(=O)N2CCOCC2)cc1)N1CCN(CCO)CC1	-0.5	0.2	-0.1	11.0
Cc1sc2nc(C)n(C3CCN(C(=O)c4ccncc4)CC3)c(=O)c2c1C	0.4	0.0	40.5*	-14.1
N#Cc1cc2c(nc1SCC(=O)N1CCOCC1)CCCCC2	-0.5	0.0	83.0*	-5.4
CCOc1ccc(-c2ncccc2O)cc1	0.3	0.1	-36.6	17.6
Cc1c(Cl)cccc1-c1ccc(C(=O)Nc2ccc(N3CCOCC3)c(Cl)c2)o1	1.8	0.1	-10.0	-9.2
COc1ccc(-n2nc(C(=O)NCC(=O)NCCc3ccc(OC)c(OC)c3)c3ccccc3c2=O)cc1Cl	-1.3	0.0	37.7*	7.6
COC(=O)c1nn(-c2ccc(F)c(Cl)c2)cc1O	-0.3	-0.2	-31.5	6.1
CN(CC(=O)Nc1ccc(Cl)cc1)C(=O)CCl	0.2	-0.1	71.4*	-13.0
CCC(C)NCCOCCOc1ccc(C)cc1 (centres undefined)	-0.1	0.0	10.0	48.7
CCC(C)(C(=O)NC1CCCC1)N(Cc1ccco1)C(=O)CNC(C)=O (centres undefined)	-0.4	0.1	3.2	3.4
COc1ccccc1/C=C/C1=NC(=C\c2ccccc2F)/C(=O)O1	-1.0	-0.1	-2.1	-11.2
Cc1cc(C)c2c(n1)nn1c(NCc3ccco3)cc(C)nc21	0.7	253.8*	6.8	i
CC(=O)c1ccc(NC(=O)c2ccccn2)cc1	-8.5	0.4	86.9*	15.6
Cn1nnc2c(N3CCN(S(=O)(=O)c4ccccc4Cl)CC3)ncnc21	-1.4	-0.1	38.0*	-11.1
CCc1ccccc1-n1sc2c(c1=S)-c1cc(C)ccc1NC2(C)C	0.7	-0.1	2.4	9.3
CC(=O)Nc1ccc(Nc2ccnc(Nc3ccc4ncccc4c3)n2)cc1	-0.6	0.0	36.6*	5.3
Cc1ccc(OCCCN2CCCC2)c([N+](=O)[O-])c1	0.0	-0.1	-0.5	38.2
N#Cc1ccc(NC(=O)c2cc(-c3ccc(O)cc3)on2)cc1	-0.2	2.3*	-8.6	-15.6
CCn1cc(C(=O)N2CCc3ccccc3C2)c(=O)c2ccc(C)nc21	1.2	0.1	12.2	-1.4
O=[N+]([O-])c1c(N2CCCC2)ncnc1N1CCCC1	0.5	0.0	6.0	-1.7
COc1ccc(Cl)cc1C(=O)Nc1ccc(Nc2cc(-n3cccn3)ncn2)cc1	1.3	0.1	0.3	-4.7
SMILES	GPR151 ag	FBW7 act	TEAD-YAP block	MITF inh
Cc1ccc2nc(C(F)(F)F)c(C(=O)N3CC(C)CC(C)C3)n2c1 (centres undefined)	0.4	-0.1	-2.0	-2.5
COC(=O)COc1ccc2c(C)c(C)c(=O)oc2c1C	-1.5	0.8	2.6	7.8
CC(=O)C(C)Oc1cc(O)c2c(=O)cc(-c3ccccc3)oc2c1 (centres undefined)	-0.1	-0.2	-21.9	0.0
Cc1ccc(C)c(-c2csc(NC(=O)c3cc([N+](=O)[O-])ccc3Cl)n2)c1	-0.9	-0.1	53.3*	9.9
c1ccc(-c2cc(-c3ccccc3)[n+](CCc3c[nH]c4ccccc34)c(-c3ccccc3)c2)cc1	2.3	-0.1	70.2*	10.0
COc1cccc(CNC(=O)c2cc3oc4ccccc4c3n2C)c1	-0.2	0.0	17.8	4.8
O=C(N/N=C/c1sc2ccccc2c1O)c1ccc(O)cc1O	2.8	-0.8	47.0*	36.6
CC(=O)Nc1nc(-c2ccc3c(c2)CCN3S(C)(=O)=O)c(C)s1	0.7	0.0	51.9*	11.4
CC[n+]1ccc(/C=C2\C=Cc3ccc(C)cc3N2C)cc1	0.7	0.0	-0.6	2.0
COc1ccc(-c2nc(CSCC(=O)O)c(C)o2)cc1	-1.1	0.0	82.4*	5.0
C/C(=N\NC(=O)c1ccccn1)c1cccs1	-5.9	-0.1	65.2*	11.5
CN(C)S(=O)(=O)c1ccc(N=Cc2c(O)n(-c3cccc(Cl)c3)c(=O)[nH]c2=O)cc1	-0.7	0.0	-4.6	17.7
COc1cc(/C=N/Nc2snc(SC)c2C#N)cc(OC)c1OC	-0.5	0.1	33.7*	2.4
CC(C)n1c(NCCN2CCOCC2)nc2c(Nc3ccccc3)ncnc21	-4.0	0.2	41.1*	2.8
O=C(O)/C=C/C(=O)Nc1ccc(Sc2ccc([N+](=O)[O-])cc2)cc1	3.3	-0.1	-7.3	0.1
Oc1ccccc1/C=N/Nc1ccc(Cl)nn1	0.4	-0.1	72.4*	51.2*
CNc1nc(-c2ccc3c(c2)CCN3C(=O)C2CC2)cs1	0.5	-0.1	62.6*	-2.2
Nc1nc(Nc2ccncn2)nc2c1ncn2-c1ccccc1	-0.4	4.2*	-9.9	-4.0
CCc1ccc2oc(-c3ccc(NC(C)=O)cc3)nc2c1	0.5	0.5	-69.9	5.6
Cc1cc(I)cnc1NC(=O)c1ccccc1[N+](=O)[O-]	-0.4	0.0	58.4*	7.4
Cc1cccc(/C=C2\SC(=S)N(CCC(=O)O)C2=O)c1	-3.4	0.3	33.9*	15.6
Cc1cc(Nc2ccc3c(c2)OCO3)nc(-n2nc(C)cc2C)n1	-1.4	-0.2	61.3*	-4.8
CCN1CCN(Cc2ccc(NC(=O)Nc3ccccc3)cc2)CC1	0.3	0.1	52.3*	2.7
Cc1cccc(N2CCN(C(=O)c3ccncc3)CC2)c1C	-2.1	0.1	50.2*	13.0
CC1=C(C(=O)OCc2ccccc2)C(c2ccccc2OC(C)C)C2=C(CCCC2=O)N1 (centres undefined)	-0.2	-0.2	-4.9	15.7
SMILES	GPR151 ag	FBW7 act	TEAD-YAP block	MITF inh
Cc1nn2c(=O)/c(=C/c3ccco3)sc2nc1=O	0.3	-0.5	4.3	76.7*
O=C1NC(=O)C(=Cc2cc(O)c(O)c(Br)c2)C(=O)N1	1.6	-0.3	3.8	57.8*
CS(=O)(=O)N(CC(=O)Nc1cccc(Cl)c1)c1ccccc1	0.9	0.1	3.9	1.9
Cc1ccc(/C=C2\CS/C(=C\c3ccc(C)o3)C2=O)o1	1.0	-0.7	-8.9	66.8*
O=C(O)c1ccc(NC2=C/C(=N/S(=O)(=O)c3cccs3)c3ccccc3C2=O)cc1	-2.4	-0.4	-10.7	7.0
OCCN1CCN(c2cc(-c3ccncc3)nc(-c3ccccc3)n2)CC1	0.3	-0.2	-1.4	-33.1
Cc1cc(C)n(-c2cc(N/N=C/c3ccccc3O)ncn2)n1	0.4	-0.5	58.9*	10.0
O=C(NC1CC1)c1ccc(-c2nc(NCc3cccc(C(F)(F)F)c3)c3ncn(-c4ccsc4)c3n2)cc1	1.0	0.3	8.1	6.4
